For 3 compounds, outcome results are on record in PubChem BioAssay (EPA / NIEHS).

Results filed as inconclusive are left out. The source made the active and inactive calls. Rule for the calls: active = hit-call score of the fitted dose curve at least 0.9, where 1 is the maximum; inconclusive = response in the unintended direction; inactive = score below 0.9.

A short description of this assay: TOX21_PR_LUC_Followup_Antagonist_viability: Viability Assessment in the Tox21 HEK293 Progesterone Receptor (PR) Antagonism Luciferase Follow-Up Assay (AID 2283940). The essentials:
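Loss of CellTiter-Glo ATP signal indicates cytotoxicity in HEK293-PR-A-luc cells grown in 10% charcoal-stripped FBS medium, seeded 3,000 per well and incubated 16 h with compound at 37C.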
Consider `COc1ccc(-c2coc3cc(O)cc(O)c3c2=O)cc1`, for which the outcome was inactive.

Regarding `Oc1ccc(-c2ccccc2)c(Cl)c1`, the outcome was inactive.

Consider `c1ccc2c(c1)[nH]c1ccccc12`, for which the compound was called inactive.
